Experimental data as given in PubChem BioAssay AID686978 (National Center for Advancing Translational Sciences (NCATS), 2013).
Hit rate of the full screen: of about 420,000 compounds, about 64,000 (15%) were called active. Inconclusive results (about 27%) are left out. A selection follows. Unmarked numbers belong to inactive results. Calls follow the shape of the dose curve; as a rule, active = well fitted inhibition curve with a large enough effect; inconclusive = small, poorly fitted or top-dose-only effect; inactive = flat fitted curve, though single readings scatter.

Assay: qHTS for Inhibitors of human tyrosyl-DNA phosphodiesterase 1 (TDP1): qHTS in cells in absence of CPT; also: nearly all actives have a fitted effect of over 55% in size
Conditions: DT40 Tdp1-/- hTDP1 cells, no CPT, ATP luminescence, 48 h; activity change, negative = growth inhibition: at 46.2 µM (top of the series)
Procedure, shortened: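 Camptothecin absent (DMSO only). Human TDP1-complemented DT40 knockout cells, 400 cells/well, 37 °C for minimum 48 hr; ATP measured via CellTiter-Glo, 30 min dark incubation, luminescence.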
% is scaled to controls: 0 for no effect and ±100 for the full control effect; potency is read from the fitted curve at half-maximal effect.

| Structure (SMILES) | activity change, negative = growth inhibition [%] | Potency |
| --- | --- | --- |
| Cc1noc(NS(=O)(=O)c2ccc(N3CC(O)=C(c4ccccc4)C3=N)cc2)c1C | -0.727 | – |
| CCS(=O)(=O)c1ccc(C(=O)NC)c(Cl)c1Cl | 2.49 | – |
| O=C(c1ccco1)N1CCN(CC(=O)N(C2CCCCC2)C2CCS(=O)(=O)C2)CC1 (stereo not given) | -0.389 | – |
| O=C(C1=C(O)C(=O)N(Cc2ccccc2)C1c1cccnc1)c1ccco1 (stereo not given) | 8.79 | – |
| CCOC(=O)C1=C(NC(=S)NC(=O)c2ccccc2)c2ccccc2CC1(C)C | -29 | – |
| CC1(C(=O)Nc2ccc3c(c2)OCCO3)CN(S(C)(=O)=O)CC(=O)N1Cc1cccc(F)c1 (stereo not given) | -7.77 | – |
| CCN(CC)S(=O)(=O)c1ccc(N(C)Cc2ccc(C(F)(F)F)cc2)nc1 | – | 13 µM (active) |
| CC(CCN1CCN=C1N(C)C)c1ccccc1 (stereo not given) | -10.3 | – |
| O=C(CCS(=O)(=O)c1cccc2nonc12)NCCc1ccccc1Cl | -17.1 | – |
| CCCCCCC1(C)NC(c2ccc3c(c2)OCO3)=CC(c2ccccc2O)N1 (stereo not given) | – | 15.8 µM (active) |
| O=C(COc1coc(CN2CCN(c3ccccc3F)CC2)cc1=O)N1CCc2ccccc21 | -1.46 | – |
| CCCCCN(C(=O)NC(=O)Nc1ccccc1OC)S(C)(=O)=O | -17.8 | – |
| COc1ccc(CCOC(=O)CNC(=O)c2ccc(Cl)cc2Cl)cc1 | 11.6 | – |
| CN(NC(=O)c1ccccc1F)c1nc(C(F)(F)F)nc2ccccc12 | – | 0.206 µM (active) |
| COCCNC(=O)C(c1ccc(O)cc1)N(C(=O)CCC(=O)Nc1nccs1)c1ccc(C)cc1 (stereo not given) | -15.8 | – |
| Brc1cc(Br)c(Oc2cc(Br)c(Br)cc2Br)cc1Br | -18.6 | – |
| COc1ccc(-c2nc3sc(CCNC(=O)C(C)(C)C)c(C)n3n2)cc1 | – | 23.1 µM (active) |
| Nc1ncnc2c1ncn2[C@@H]1O[C@H](CNC(=O)[C@H](N)Cc2cccnc2)[C@@H](O)[C@H]1O | 14.7 | – |
| Cc1ccc(C)c(N2CCN(CCCNC(=O)Nc3ccc(Cl)cc3)CC2)c1 | – | 6.51 µM (active) |
| CCCOC(=O)c1ccc(N2C(=O)c3ccccc3C2=O)cc1 | 7.66 | – |
| COc1ccc(Cl)cc1NC(=O)CN(C)C(=O)c1cc(-c2cccs2)nn1-c1ccccc1 | – | 18.4 µM (active) |
| O=C(CCc1ccc(S(=O)(=O)N2CCOCC2)cc1)OCC(=O)c1ccc(Br)cc1 | 1.67 | – |

| Structure (SMILES) | activity change, negative = growth inhibition [%] | Potency |
| --- | --- | --- |
| CC1(C)OC(=O)C(=CNC(CO)C(=O)O)C(=O)O1 (stereo not given) | -11.9 | – |
| COc1ccc(/C=C/c2c(-c3cccc(C)c3)oc3ccc(-c4ccc5c(c4)OCO5)cc23)cc1 | -6.57 | – |
| COc1ccc(-n2c(C)nc3c(cnn3-c3ccccc3)c2=O)cc1 | – | 16.4 µM (active) |
| COc1cccc(-n2c(SCC(=O)NC3CCCCC3)nc3n[nH]c(C)c3c2=N)c1 | – | 18.4 µM (active) |
| NC(=O)N1CCc2ccccc21 | -7.26 | – |
| CCN1CCN(C(=O)N[C@@H](C(=O)N[C@@H]2C(=O)N3[C@@H]2SC(C)(C)[C@H]3C(=O)O)c2ccccc2)C(=O)C1=O | -0.422 | – |
| O=C(CCn1nnc2ccccc21)OCC(=O)c1ccc([N+](=O)[O-])cc1 | -16.2 | – |
| CC(=O)Nc1ccc(C(=O)Nc2cc(S(=O)(=O)N3CCOCC3)ccc2N2CCOCC2)cc1 | -26.5 | – |
| O=C(CCn1c(=S)[nH]c2ccccc2c1=O)NCCCN1CCCC1=O | -4.12 | – |
| COc1cccc(-c2ccc(C#N)c(SCC(=O)NCCc3ccc(Cl)cc3)n2)c1 | -8.31 | – |
| COc1cccc(C(=O)NCCSc2ccc(Br)cc2)c1 | -15.9 | – |
| CCNC(=S)N1CCC(c2nc3cc(C)c(C)cc3[nH]2)CC1 | -14.5 | – |
| CC(C)(C)CN1CCNC(=O)C1CC(=O)NC1Cc2ccccc2C1 (stereo not given) | 1.76 | – |
| COc1ccccc1/C=N\Nc1cc(C)nc(-n2nc(C)cc2C)n1 | – | 5.17 µM (active) |
| CC(=O)Oc1cccc(C(=O)Nc2ccccc2NC(=O)c2cccc(OC(C)=O)c2)c1 | -21.2 | – |
| CCOC(=O)c1cc2c(=O)n3ccccc3nc2n(CC2CCCO2)c1=NC(=O)c1ccc(C(C)(C)C)cc1 (stereo not given) | -2.39 | – |
| CCCc1nc2oc3c(=O)[nH]cnc3c2c2c1COC(C)(C)C2 | 0.996 | – |
| COc1ccc(C(=O)NC(=S)Nc2ccc(N3CCCC3)cc2)cc1OC | – | 8.2 µM (active) |
| COc1ccc(NS(=O)(=O)c2ccc(C)c(C(=O)NNC(=O)c3csc(N4CCOCC4)n3)c2)cc1 | -14 | – |
| CC(=O)C1C(c2ccc(Cl)cc2)NC(=O)NC1(O)C(F)(F)F (stereo not given) | 3.1 | – |
| O=C(NNC1=NCCC1)c1cccc(S(=O)(=O)N2CCCCC2)c1 | – | inactive |
| CSCC(NS(=O)(=O)c1ccc(C)cc1)C(=O)O (stereo not given) | -1.29 | – |

| Structure (SMILES) | activity change, negative = growth inhibition [%] | Potency |
| --- | --- | --- |
| CC1(C(=O)NCc2cccc3ccccc23)CCN1Cc1ccc(-c2ccccc2)o1 (stereo not given) | – | 13 µM (active) |
| CSc1nnc(NC(=O)c2nc(S(=O)(=O)Cc3ccc(C)cc3)ncc2Cl)s1 | – | 4.11 µM (active) |
| COc1ccc(NC(=O)Nc2ccc3nc(C)c(C)nc3c2)cc1 | -20.1 | – |
| COCCOC(=O)C1=C(C)NC(=O)NC1c1ccc(Cl)cc1 (stereo not given) | -8.4 | – |
| COc1cc2nc(SCC(=O)Nc3ccccc3F)n3nc(-c4ccccc4)nc3c2cc1OC | 0.878 | – |
| C/C(CC(=O)N1CCN(C=O)CC1)=N\NC(=O)c1ccc(Br)cc1 | -7.46 | – |
| Cc1cc(C)cc(NC(=O)NCc2ccccn2)c1 | 19.2 | – |
| CSCCC(NC(=O)c1ccccc1)C(=O)N1CCN(Cc2ccc(Cl)cc2)CC1 (stereo not given) | – | 10.3 µM (active) |
| O=C(Nc1ccc(-c2cscn2)cc1)C1CCCN(Cc2ccc(CO)o2)C1 (stereo not given) | -0.798 | – |
| CCC(=O)NC(=S)Nc1ccc(NC(=O)c2ccco2)c(Cl)c1 | -4.57 | – |
| NC(=O)Cn1cc(/C=N\NS(=O)(=O)c2ccccc2)c2ccccc21 | 19.2 | – |
| O=C(NC(=S)NC1CCSC1=O)c1ccccc1F (stereo not given) | -106 | – |
| COc1cc(N=Cc2c(O)c3ccccc3oc2=O)c(OC)cc1Cl | -26.2 | – |
| COc1ccc(-c2csc(NC(=O)CCCc3cccs3)n2)cc1 | -3.64 | – |
| COCCNc1ncnc2c1ncn2[C@H]1CN(CCN2CCOCC2)C[C@@H](CO)O1 | -0.749 | – |
| O=CN1CCN(C(=O)c2ccc3c(c2)OCO3)CC1 | 17.6 | – |
| COc1ccccc1C1CC(=O)n2c(nc(-c3ccccc3)c2-c2ccccc2)S1 (stereo not given) | 4.33 | – |
| COC(=O)c1cc(NC(=O)CCc2c(C)nc3c4c(C)cc(C)nc4nn3c2C)cc(C(=O)OC)c1 | -21.8 | – |
| O=C(Cc1ccc([N+](=O)[O-])cc1)NCCc1ccc2c(c1)OCO2 | -29.4 | – |
| Cc1ccc(-n2cnc3ncnc(-c4ccccc4)c32)cc1 | -16.9 | – |
| CC1O[C@@H](OC2C(O)C(C)O[C@H](OC(=O)[C@]34CCC(C)(C)C[C@H]3C3=CCC5[C@@]6(C)CC(O)C(O[C@@H]7OC(CO)C(O)[C@@H](O)[C@@H]7O)[C@@](C)(C(=O)O)C6CC[C@@]5(C)[C@]3(CO)CC4)C2O[C@H]2OC(C)[C@@H](O[C@@H]3OCC(O[C@@H]4OC(CO)C(O)[C@H](O)C4O)[C@@H](O)[C@@H]3O)[C@H](O)C2O)C(O)C(O)C1O (stereo not given in full) | -0.939 | – |
